Holding throughout (experiment): filter; Kd target / Kd hKGF
Test [1] addresses bFGF (Homo sapiens, UniProt P09038 P09038:143-288). Conditions: tags: R&D Systems; pseudoknot; ssRNA; 2'-F pyrimidines.
Test [2] deals with aFGF (Homo sapiens, UniProt P05230 P05230:16-155). Conditions: tags: R&D Systems; pseudoknot; ssRNA; 2'-F pyrimidines.
Test [3] addresses T1, KGF (rat) (Rattus norvegicus, UniProt Q02195 Q02195:32-194).
T1 sequence: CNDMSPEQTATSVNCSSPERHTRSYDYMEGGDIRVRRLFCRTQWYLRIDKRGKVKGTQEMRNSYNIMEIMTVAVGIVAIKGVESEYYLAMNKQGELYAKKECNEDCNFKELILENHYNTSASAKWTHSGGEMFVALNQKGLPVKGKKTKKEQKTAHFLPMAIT
Conditions: tags: QED Advanced Research Technologies; pseudoknot; ssRNA; 2'-F pyrimidines.

The source of these data is patent US20030180744, “High affinity oligonucleotide ligands to growth factors” (GILEAD SCIENCES, INC., published 2003).

Sequence of bFGF (P09038 143-288, one chain of several): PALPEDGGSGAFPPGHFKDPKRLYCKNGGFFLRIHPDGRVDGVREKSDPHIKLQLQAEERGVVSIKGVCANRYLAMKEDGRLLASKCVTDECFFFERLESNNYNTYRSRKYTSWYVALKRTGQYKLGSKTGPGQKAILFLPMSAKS
Sequence of aFGF (P05230 16-155, one chain of several): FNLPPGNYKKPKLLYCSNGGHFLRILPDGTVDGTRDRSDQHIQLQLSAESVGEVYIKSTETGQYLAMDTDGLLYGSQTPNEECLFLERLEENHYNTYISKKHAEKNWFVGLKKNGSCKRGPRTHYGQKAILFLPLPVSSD

Regarding “GGGAGGACGAUGCGGUGGUCUCCCAAUUCUAAACUUUCUCCAUCGUAUCUGGGCCAGACGACUCGCCCGA”, the binding signal in test [1] was 1070; in test [2], 38600; in test [3], 1250.
